Measurements: PubChem BioAssay (Tox21)
Several values for one entry are separate records, joined by “and”; a condition that tells them apart may be missing. Equal entries are not always repeated. Records with an inconclusive call do not appear. Entries that show only a call come without a potency. Some compounds were tested as several samples or in several runs, with calls that do not always agree. Activity calls are given as the source filed them. Calls come from the whole dose curve; as a rule, active = well fitted activation curve with a large enough effect in the repeat runs; inconclusive = weak or mixed curves; inactive = flat fitted curve, though single readings scatter.

Experiment: A CellTox Green Cytotoxicity Assay to monitor cytotoxicity in HepG2 cells - 40 hour (AID 1224879); note: nearly all actives have a fitted effect of over 40% in size
Conditions: CellTox Green fluorescence; series mostly up to 76.8 µM; cytotoxicity increase: at the top concentration
Text: National Center for Advancing Translational Sciences [NCATS]
NIH Chemical Genomics Center [NCGC]
U.S. Environmental Protection Agency [EPA]
National Institutes of Environmental Health Sciences [NIEHS]
National Toxicology Program [NTP]
Cell-based models are critical for drug discovery. Determining the natural cytotoxic effects resulting from test compounds is an essential research activity. A CellTox Green Cytotoxicity Assay to monitor cytotoxicity in real time of continues cell culture during 40 hours of the compound treatment was used to screen Tox21 10K library compounds in HepG2 cells. CellTox Green Cytotoxicity Assay is a nonlytic, homogeneous, biofluorescent method to measure cytotoxicity in cell culture after experimental manipulation. The assay system uses a proprietary asymmetric cyanine dye that is excluded from viable cells but preferentially stains the dead cell's DNA. […] Viable cells produce no appreciable increases in fluorescence. Therefore, the fluorescence signal produced by the binding interaction with dead cell DNA is proportional to cytotoxicity.
The mixture of HepG2 cell suspension and reagents were dispensed at 600cells/6 ul/well in 1536-well tissue culture treated black solid bottom plates using a Multidrop dispenser. After the assay plates were incubated at a 37 C/5% CO2 incubator for 5 hours, 23 nL of compounds dissolved in DMSO, positive and negative controls was transferred to the assay plate by a pintool work station. The plates were incubated at 37 C for 40 hours. The fluorescence intensity were measured at 0h, 8h, 16h, 24h, 32h and 40h time points using ViewLux plate reader during compound treatment.
Potency is the fitted concentration of half-maximal effect.

SMILES | Potency | cytotoxicity increase
ON=C1CCCCC1 | inactive | 
OCCOCCOCCO | inactive | 
CC(=O)Nc1cccc(O)c1 | inactive | 
O=C(OCCOCCOC(=O)c1ccccc1)c1ccccc1 | inactive | 
N[C@@H](Cc1cc(I)c(Oc2cc(I)c(O)c(I)c2)c(I)c1)C(=O)O | inactive | 
CSCCC=O |  | -4.95% (inactive)
C[C@H]1C[C@H]2[C@@H]3CCC4=CC(=O)C=C[C@]4(C)[C@@]3(F)[C@@H](O)C[C@]2(C)[C@@]1(O)C(=O)CO | inactive | 
Cc1occc(=O)c1O | inactive | 
CCCCCCCCCCCCOCCO |  | -1.84% [at 35.3 µM] (inactive)
OCC(CO)(CBr)CBr | inactive | 
C[Si](O[Si](C)(C)C)O[Si](C)(C)C | inactive | 
CN(C)CCC(c1ccc(Cl)cc1)c1ccccn1 (stereo not given) |  | 25.3% (inactive)
CCCC(C)=O | inactive | 
CCCCCCCC(=O)OC |  | -6.53% (inactive)
CC1CCC2CC1C2(C)C (stereo not given) | inactive | 
CC(=O)CC(=O)Nc1ccccc1 | inactive | 
C#CCN(C)Cc1ccccc1 | inactive | 
c1ccc2c(c1)ccc1ccccc12 |  | 9.13% (inactive)
CC1=CCC2CC1C2(C)C (stereo not given) | inactive | 
O=C(O)c1cc(=O)c2c(OCC(O)COc3cccc4oc(C(=O)O)cc(=O)c34)cccc2o1 | inactive | 

SMILES | Potency | cytotoxicity increase
Nc1cc([N+](=O)[O-])ccc1O | inactive | 
CN(C)CCCN | inactive | 
CC1=CC(=O)NS(=O)(=O)O1 | inactive | 
OCc1cccnc1 | inactive | 
C=C(C)C(=O)O[C@H]1C[C@@H]2CC[C@@]1(C)C2(C)C | 7.71 µM (active) and inactive | 
CCCCCCCCCCCCCCO | inactive | 
CC(C)(C)[C@@H](O)[C@@H](Cc1ccc(Cl)cc1)n1cncn1 |  | -7.23% (inactive)
CC(C)CC(=O)CC(C)C | inactive | 
CCCCCC(N)=O | inactive | 
COc1cc(Cc2cnc(N)nc2N)cc(OC)c1OC | inactive | 
Cc1cc(C)c(C)cc1C | inactive | 
CCc1cccc(C)c1N | inactive | 
CCCCCCCCCCCCc1ccccc1 | inactive | 
Oc1cccc2ccccc12 | inactive | 
COc1ccc(NC(C)=O)cc1N | inactive and 43.6 µM (active) | 
Cc1cnc(C(=O)NCCc2ccc(S(=O)(=O)NC(=O)NC3CCCCC3)cc2)cn1 | inactive | 
C[C@H]1C[C@@H]2[C@H]([C@@H](O)C[C@@]3(C)[C@H]2CC[C@]3(O)C(=O)CO)[C@@]2(C)C=CC(=O)C=C12 | inactive | 
CC(=O)c1ccccc1 | inactive | 
COc1ccc2cc([C@H](C)C(=O)O)ccc2c1 | inactive | 
O=C(O)CCCCCCCCCCC(=O)O | inactive | 
